Experimental data as given in PubChem BioAssay (Tox21).
Unmarked numbers belong to inactive results. Results filed as inconclusive are left out. Where a call stands in place of a potency, no number is given. The source made the active and inactive calls. Unless noted, calls come from the whole dose curve.

Key:
[1] = biological target: Thyrotropin receptor (Homo sapiens) (UniProt P16473); assay: qHTS assay to identify small molecule agonists of the thyroid stimulating hormone receptor (TSHR) signaling pathway (AID 1224843); note: nearly all actives have a fitted effect of over 45% in size
Summary of the method: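 Screening of the Tox21 10K collection used HEK293 cells engineered with TSHR at 800 cells per well. After a 30-min room-temperature compound exposure, HTRF cAMP reagents were added and fluorescence recorded 1 h later.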

[2] = qHTS assay to identify small molecule agonists of the hypoxia (HIF-1) signaling pathway - cell viability counter screen (AID 1224844); note: nearly all actives have a fitted effect of over 50% in size
Summary of the method: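 Cells (HRE-bla ME-180, 2,000 per well) sat 5 hrs at 37C, got compound for 17 hrs, were read for CCF4-AM FRET, and were finally lysed with CellTiter-Glo for a 30 min room-temperature luminescence read.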

[3] = qHTS assay to identify small molecule agonists of H2AX (AID 1224845; active = well fitted activation curve with a large enough effect in the signal ratio in the repeat runs, not every such curve was filed as active; the % refers to the signal ratio)
Summary of the method: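 Phospho-H2AX Ser139 measured by HTRF (ex 320 nm; em 665 and 620 nm) after 24 hr antibody incubation. Compounds, 15 concentrations, 0.76% DMSO, were applied to CHO-K1 cells for 3hr at 37C before lysis.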

[4] = qHTS assay to identify small molecule agonists of the hypoxia (HIF-1) signaling pathway (AID 1224846; active = well fitted activation curve with a large enough effect in the signal ratio in the repeat runs, not every such curve was filed as active; the % refers to the signal ratio)
Summary of the method: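 A low-serum medium (0.5% dialyzed FBS) holding 2,000 HRE-bla ME-180 cells per well is preincubated for 5 hrs, dosed with compounds by pintool, and kept a further 17 hrs at 37C, 5% CO2 before CCF4-AM FRET detection of beta-lactamase.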

[5] = qHTS assay to identify small molecule agonists of H2AX - cell viability counter screen (AID 1224847);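 note: wild-type CHO-K1 cells; top concentration of the series differs between compounds; nearly all actives have a fitted effect of over 30% in size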
Summary of the method: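 Cells plated first: CHO-K1, 1000 per well in 10% FBS medium, incubated overnight at 37C. Then 15-point compound titration added (final DMSO 0.76%) for 3 hr. Finally CellTiter-Glo added and luminescence read.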

[6] = qHTS assay to identify small molecule antagonists of the estrogen related receptor (ERR) signaling pathway from Tox21 library (AID 1224848; active = well fitted curve in the direction sought with a large enough effect in the repeat runs; an effect the other way counts as inactive or inconclusive; note: nearly all actives have a fitted effect of over 50% in size)
Summary of the method: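 Antagonist-mode screen of the Tox21 10K library in an NTP-provided ERR reporter cell line; 18 h compound exposure at 37 C, luminescence measured with ONE-Glo.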

[7] = qHTS assay to identify small molecule agonists of the estrogen related receptor (ERR) signaling pathway from Tox21 library (AID 1224849); details: ERR reporter cell line, ONE-Glo luciferase, 18 h; at 92.4 µM (top of the series) unless noted; note: nearly all actives have a fitted effect of over 15% in size
Summary of the method: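 Screening used an NTP-provided ERR luciferase cell line. Compounds in DMSO were added 6 h after seeding and left 18 h at 37 C before a 30 min ONE-Glo step and luminescence reading.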

[8] = qHTS RealTime-Glo MT Cell Viability Assay in HepG2 cells - 24 hour (AID 1224867; active = well fitted curve in the direction sought with a large enough effect in the repeat runs; an effect the other way counts as inactive or inconclusive; note: nearly all actives have a fitted effect of over 50% in size)
Summary of the method: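 Viability was tracked continuously by NanoLuc luminescence from prosubstrate reduced by living HepG2 cells, at successive time points over 40 h of compound exposure. Cells with reagent were preincubated 5 h at 37 °C before compound addition.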

[9] = qHTS RealTime-Glo MT Cell Viability Assay in HEK293 cells - 32 hour (AID 1224868; active = well fitted curve in the direction sought with a large enough effect in the repeat runs; an effect the other way counts as inactive or inconclusive; note: nearly all actives have a fitted effect of over 50% in size; note: potency is the fitted concentration of half-maximal effect; for activity change, negative = cytotoxic: top concentration of the series differs between compounds)
Summary of the method: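 Viability tracked continuously by luminescence as live cells reduce a prosubstrate for NanoLuc; HEK293 cells preincubated 5 h, compound-treated at 37 C, and read at 0, 8, 16, 24, 32 and 40 h.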

[10] = A CellTox Green Cytotoxicity Assay to monitor cytotoxicity in HEK293 cells - 0 hour (AID 1224869; active = well fitted curve in the direction sought with a large enough effect in the repeat runs; an effect the other way counts as inactive or inconclusive; note: nearly all actives have a fitted effect of over 50% in size)
Summary of the method: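 Fluorescence intensity, read at 0, 8, 16, 24, 32 and 40 h of compound treatment, reflected dye binding to DNA of dead HEK293 cells; compounds (23 nL, DMSO) were added 5 h after plating cells with reagent.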

Chain of Thyrotropin receptor (Homo sapiens) (P16473 whole entry, looked up): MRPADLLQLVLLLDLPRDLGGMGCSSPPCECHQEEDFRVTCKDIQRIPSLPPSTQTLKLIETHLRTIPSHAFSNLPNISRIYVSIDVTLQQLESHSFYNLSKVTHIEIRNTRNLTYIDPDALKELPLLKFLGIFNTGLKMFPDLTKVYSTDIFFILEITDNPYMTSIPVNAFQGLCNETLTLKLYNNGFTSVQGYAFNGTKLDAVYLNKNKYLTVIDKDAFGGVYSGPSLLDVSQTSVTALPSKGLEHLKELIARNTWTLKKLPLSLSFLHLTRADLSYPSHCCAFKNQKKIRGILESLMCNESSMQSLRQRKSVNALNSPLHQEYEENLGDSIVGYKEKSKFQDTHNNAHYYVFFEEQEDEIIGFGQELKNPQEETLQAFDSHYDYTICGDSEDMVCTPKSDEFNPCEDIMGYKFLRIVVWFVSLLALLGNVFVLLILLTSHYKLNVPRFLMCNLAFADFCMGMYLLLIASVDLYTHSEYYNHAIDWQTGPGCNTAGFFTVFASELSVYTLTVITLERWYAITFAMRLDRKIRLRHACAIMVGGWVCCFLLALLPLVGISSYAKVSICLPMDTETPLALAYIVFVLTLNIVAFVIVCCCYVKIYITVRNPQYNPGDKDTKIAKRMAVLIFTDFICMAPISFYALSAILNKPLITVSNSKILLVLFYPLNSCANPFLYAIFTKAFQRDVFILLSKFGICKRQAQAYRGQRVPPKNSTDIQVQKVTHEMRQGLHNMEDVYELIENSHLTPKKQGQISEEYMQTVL

SMILES | Potency [1] | Potency [2] | Potency [3] | outcome [4] | Potency [5] | Potency [6] | activity change, positive = activation [7] | Potency [8] | Potency [9] | Potency [10] | activation [1] | activity change, negative = cytotoxicity [2] | activation (H2AX phosphorylation) [3] | activation [4] | activity change, negative = cytotoxicity [5] | activity, negative = inhibition [6] | activity change, negative = cytotoxicity [8] | activity change, negative = cytotoxic [9] | cytotoxicity [10]
CC(C)OC(C)C | inactive | inactive | inactive | inactive | inactive | inactive | -8.47% | inactive | inactive | inactive | – | – | – | – | – | – | – | – | –
Cc1cccc(C)c1NC(=O)CN1CCCCCC1 | inactive | inactive | inactive | inactive | inactive | inactive | 0.669% [at 42.5 µM] | inactive | inactive | inactive | – | – | – | – | – | – | – | – | –
CCCCCCCOC(=O)CCC | inactive | inactive | inactive | inactive | inactive | inactive | -0.487% | inactive | inactive | inactive | – | – | – | – | – | – | – | – | –
CCOc1ccc(NC(N)=O)cc1 | inactive | inactive | inactive | inactive | inactive | inactive | 1.88% | inactive | inactive | – | – | – | – | – | – | – | – | – | –
C1CCOC1 | inactive | inactive | inactive | inactive | inactive | inactive | 1.79% | inactive | inactive | inactive | – | – | – | – | – | – | – | – | –
COc1cc(C)ccc1C(C)C | inactive | inactive | inactive | inactive | inactive | inactive | -0.104% | inactive | inactive | – | – | – | – | – | – | – | – | – | –
CC(=O)OC1C2(C)CCC(C2)C1(C)C (stereo unspecified) | inactive | inactive | inactive | inactive | inactive | inactive | -1.44% | inactive | inactive | inactive | – | – | – | – | – | – | – | – | –
O=C(CCCl)NCc1ccccc1 | inactive | inactive | inactive | inactive | inactive | inactive | 5.97% [at 42.5 µM] | inactive | inactive | inactive | – | – | – | – | – | – | – | – | –
Cc1ncc(CO)c(CN)c1O | inactive | inactive | inactive | inactive | inactive | inactive | 4.27% [at 42.5 µM] | inactive | inactive | inactive | – | – | – | – | – | – | – | – | –
Cc1ccc(C)c(N)c1 | inactive | inactive | inactive | inactive | inactive | inactive | 2.8% | inactive | inactive | inactive | – | – | – | – | – | – | – | – | –
CC(C)(C)c1cccc(O)c1 | inactive | inactive | inactive | inactive | inactive | inactive | 1.25% | inactive | inactive | – | – | – | – | – | – | – | – | – | –
CCOc1ccc(OCC)c(Cl)c1 | inactive | inactive | inactive | inactive | inactive | inactive | 4.33% | inactive | inactive | inactive | – | – | – | – | – | – | – | – | –
C[C@@H]1CN(c2c(F)c(F)c3c(=O)c(C(=O)O)cn(C4CC4)c3c2F)C[C@H](C)N1 | – | – | – | – | – | – | 1.67% [at 19 µM] (active) | – | – | – | -4.01% [at 19 µM] | 2.14% [at 15.8 µM] | -0.115% [at 31.6 µM] | 0.101% [at 15.8 µM] | 5.9% [at 31.6 µM] | 2.94% [at 19 µM] | 0.621% [at 15.8 µM] | 11.6% [at 15.8 µM] | 5.43% [at 15.8 µM]
CCc1cc2cc(OC)c(OC)cc2c(Cc2ccccc2)n1 | inactive | inactive | inactive | inactive | inactive | inactive | -12.2% [at 42.5 µM] | inactive | 16.9 µM (active) | inactive | – | – | – | – | – | – | – | – | –
CO[Si](C)(C)OC | inactive | inactive | inactive | inactive | inactive | inactive | 4.8% | inactive | inactive | inactive | – | – | – | – | – | – | – | – | –
O=C(O)[C@@H](O)[C@H](O)[C@H](O)[C@@H](O)C(=O)O | inactive | inactive | inactive | inactive | inactive | inactive | 4.4% [at 42.5 µM] | inactive | inactive | inactive | – | – | – | – | – | – | – | – | –
CC(Oc1c(Cl)cccc1Cl)C1=NCCN1 (stereo unspecified) | inactive | inactive | inactive | inactive | inactive | inactive | -3.99% [at 42.5 µM] | inactive | inactive | inactive | – | – | – | – | – | – | – | – | –
NNS(=O)(=O)c1ccc(Oc2ccc(S(=O)(=O)NN)cc2)cc1 | inactive | inactive | inactive | inactive | inactive | inactive | -13.2% | inactive | inactive | – | – | – | – | – | – | – | – | – | –
O=c1[nH]cnc2c1ncn2[C@@H]1O[C@H](CO)[C@@H](O)[C@H]1O | inactive | inactive | inactive | inactive | inactive | inactive | 2.74% [at 42.5 µM] | inactive | inactive | inactive | – | – | – | – | – | – | – | – | –
